Molecules are shown by their SMILES. Hit rate of the full screen: of about 87,000 compounds, about 360 (0.41%) were called active. This is one part of a sample in which actives are shown more often than they occur. Cut-off read from the data, not from the text of the source: active = cytotoxicity above about 50%; inactive = the rest.

A short description of the assay: HT1080 cell viability loss – fluorescence readout (AID 620).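 Note: cells exposed to compound overnight then 4 h with Alamar Blue; 0% = vehicle DMSO and 100% = killing control.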 The conditions noted are these: at 10 µM, hits give high values.
As to `COc1ccc(N2CCN(c3ncnc4nc[nH]c34)CC2)cc1`, the cytotoxicity was -6.5% (inactive).
Under `O=C(CSc1ncn[nH]1)Nc1ccccc1Sc1ccc(Cl)cc1` stands 41.7% (inactive); under `O=C(NCc1cccs1)c1noc2c1CCCCC2`, -0.7% (inactive).
With `CCn1cnc2cc(NCc3nc4ccccc4n3C)ccc21`, the cytotoxicity is 1.7% (inactive).
As for `CCOC(=O)C1CCN(C(=O)Nc2ccc3nc(C)c(C)nc3c2)CC1`, the figure is 2.9% (inactive); as for `CCOC(=O)Cn1c(=O)oc2cc(S(=O)(=O)N3CCN(c4ccccn4)CC3)ccc21`, -4.7% (inactive).
As for `CCCCS(=O)(=O)/C=C\C=C/S(=O)(=O)CCCC`, the cytotoxicity is 94% (active).
Consider `COc1ccccc1N1CCN(c2nc(C)nc3c2oc2ccccc23)CC1`, for which the cytotoxicity was 74.7% (active).
`Cc1c(NC(=O)CSc2ccccn2)c(=O)n(-c2ccccc2)n1C`: the cytotoxicity was 1.3% (inactive).
As for `COc1ccc2[nH]c(=O)c(C(c3nnnn3C3CCCC3)N3CCN(Cc4ccc5c(c4)OCO5)CC3)cc2c1` (configuration not stated), the figure is -0.4% (inactive); as for `COc1ccc2nc3oc(C(=O)N4CCN(c5ccccc5F)CC4)cc3cc2c1`, -0.7% (inactive).
As for `Cc1ccc(-c2nc(CS(=O)CC(=O)NC3CCC(C)CC3)c(C)o2)cc1` (configuration not stated), the figure is -9.8% (inactive); as for `CC(C)(C)C(=O)/C(=C\c1ccc([N+](=O)[O-])cc1)n1cncn1`, 89% (active); as for `O=C(Nc1nnc(C(F)(F)F)s1)c1cccnc1`, 24% (inactive).
As for `CCOc1ccc(Br)cc1S(=O)(=O)Nc1ccccc1N1CCOCC1`, the figure is 4.5% (inactive).
In the case of `COc1cc(CC(=O)NCc2ccc3c(c2)OCO3)cc(OC)c1OC`, the cytotoxicity was 3.1% (inactive).
Take `CC(=O)c1ccc(Oc2cc(C)nc(-n3nc(C)cc3C)n2)cc1`: the cytotoxicity was 50.3% (active).
As for `O=C(OC1CCS(=O)(=O)c2sccc21)c1ccccc1` (configuration not stated), the figure is -6.9% (inactive).
As for `CC(C)Cc1cc(C(=O)Nc2cc(Cl)ccc2Cl)no1`, the figure is 1.8% (inactive).
As for `N#CC1=C2C=CC=CN2CC1=O`, the figure is -0.7% (inactive); as for `COC(=O)c1ccc(NC(=O)COc2ccc(S(=O)(=O)N3CCCCC3)cc2)cc1`, -6.1% (inactive); as for `CSCC[C@H](Nc1ncnc2sc(C)c(C)c12)C(=O)O`, -6% (inactive).
On to `Cc1c(C(=O)OCc2ccccc2)[nH]c2c1C(=O)CC(c1ccco1)C2` (configuration not stated), for which the cytotoxicity was 67.8% (active).
As for `CCOc1ccccc1C(=O)N1CCOCC1`, the figure is -16.5% (inactive); as for `CCOC(=O)/C(=C/Nc1ccccc1)[N+](=O)[O-]`, -10.2% (inactive); as for `O=C(O)CSc1cccc2cccc(C(=O)O)c12`, 3.5% (inactive).
Regarding `Cc1ccc(NC(=O)Cn2nnc(-c3ccccc3NC(=O)c3cccs3)n2)cc1`, the cytotoxicity is 61.8% (active).
Regarding `O=S(=O)(c1ccccc1)N1c2cc(Cl)ccc2Oc2nc3ccccc3nc21`, the cytotoxicity was -4.7% (inactive).
Under `COc1ccc(NC(=O)c2cc(=O)c3ccccc3o2)cn1` stands 7% (inactive); under `COc1ccccc1-c1cc(C(F)(F)F)nc(S(=O)(=O)CCCC(=O)N2CCCCC2C)n1` (configuration not stated), 18.6% (inactive); under `COc1cc(OC)cc(-c2nnc(SCC(=O)N3CCCC3)o2)c1`, 9% (inactive).
Under `CCOC(=O)C1CCCN(Cc2ccccc2OCC)C1` (configuration not stated) stands 8.9% (inactive); under `CC(C)(C)N(Cc1ccccc1)C(=O)c1ccc2c(c1)OCCO2`, -6.6% (inactive).
In the case of `CCN(CC)c1ccc(-c2nn3c(-c4n[nH]c5c4CCC5)nnc3s2)cc1`, the cytotoxicity was 55.1% (active).
As for `NC(=O)C1CCN(C(=S)c2cccs2)CC1`, the figure is 8.7% (inactive); as for `Cn1c(=O)[nH]c(=O)c2c1nc1n2CCCS1`, 35.1% (inactive); as for `Nc1ccc2nc(-c3ccccn3)[nH]c2c1`, 18.5% (inactive).
As for `Oc1cccc2ccc(Nc3ccccn3)nc12`, the figure is 60.9% (active); as for `CC(C)Nc1oc(Cc2cccc3ccccc23)nc1C#N`, 4.7% (inactive).
Regarding `CCOC(=O)CS(=O)(=O)c1ccccc1`, the cytotoxicity is -4.5% (inactive).
Under `CC1=CC(C)(C)N(C(=O)C(C)N2C(=O)c3ccccc3C2=O)c2ccc(C)cc21` (configuration not stated) stands 5.3% (inactive).
As for `CCn1ncc(C2=NOC(C(=O)NCc3ccc(Cl)cc3)C2)c1C` (configuration not stated), the figure is 71.2% (active).
In the case of `Cn1cnc([N+](=O)[O-])c1NC(C)(C)C`, the cytotoxicity was 8.7% (inactive).
Turning to `CC(C)c1ccc(NC(=S)NCc2cccs2)cc1`, the cytotoxicity was -17.4% (inactive).
Under `Cc1cc(C)c(S(=O)(=O)NCC2CCC(C(=O)NCCCN3CCOCC3)CC2)c(C)c1` (configuration not stated) stands 2.9% (inactive); under `CCOC(=O)C1Cc2ccccc2CN1` (configuration not stated), -7.6% (inactive).
Under `COc1ccc(OC)c(Nc2cc(C)nc3ccccc23)c1` stands 20.6% (inactive).
As for `COc1cc(C(=O)N2CCN(c3cccc(C)c3C)CC2)cc(OC)c1OC`, the cytotoxicity was 62.4% (active).
Under `CCOC(=O)C1=C(C)N(CCCC(=O)O)C(=O)NC1c1ccccc1OC(=O)c1cccs1` (configuration not stated) stands -19.7% (inactive); under `CSc1cc(-c2ccccc2)n(Cc2ccccc2Cl)c(=O)c1C#N`, 57.5% (active).
Under `COc1ccc(CC2C(=O)OC(C)(C)OC2=O)cc1` stands -9.2% (inactive); under `CC(=O)Nc1ccc(-c2cc(NC(C)=O)n(-c3ccccc3)n2)cc1`, -2.5% (inactive); under `N#CC1=C(N)Oc2cc3ccccc3cc2C1c1cccnc1` (configuration not stated), 47.6% (inactive).
Under `Cc1[nH]nc(SCC(=O)N2CCC(C)CC2)c1[N+](=O)[O-]` stands 0.7% (inactive); under `CCOc1ccc(OCc2ccc(C(=O)Nc3cccnc3)o2)cc1`, -3.1% (inactive).
On to `CN(C)CCCN1c2ccccc2Sc2ccccc21`, for which the cytotoxicity was 15.9% (inactive).
Under `CCN1CCN(c2ncc3c(n2)CC(c2ccc(OC)c(OC)c2)CC3=O)CC1` (configuration not stated) stands -13% (inactive).
Regarding `CCOc1cc(S(=O)(=O)N2CC=C(c3ccc(F)cc3)CC2)c(OCC)cc1-n1cnnn1`, the cytotoxicity was 52.5% (active).
Under `CSc1cc(-c2ccccc2)n(Cc2ccc(Cl)cc2Cl)c(=O)c1C#N` stands -9.5% (inactive).
For `COc1ccc(OC)c(Nc2nc(N)nc(-c3cc4ccccc4o3)n2)c1`, the cytotoxicity is 4.8% (inactive).
Regarding `Cc1noc(C)c1S(=O)(=O)N1CCCC(C(=O)NCc2ccccn2)C1` (configuration not stated), the cytotoxicity is 3.9% (inactive).
In the case of `Cc1ccc(C(=O)N2c3ccccc3N(Cc3ccccc3)C(=O)C2(C)C)cc1`, the cytotoxicity was -12.6% (inactive).
Under `CCCOC(=O)c1[nH]c2c(c1C)C(=O)CC(c1ccc(OC)c(OC)c1)C2` (configuration not stated) stands 7.2% (inactive); under `COC(=O)c1ccccc1NC(=O)Cn1c(-c2nonc2N)nc2ccccc21`, 32% (inactive).
As for `Oc1c(CN2CCOCC2)cc(COCc2ccccc2)c2cccnc12`, the figure is 20.5% (inactive).
Take `COC(=O)Nc1cc(C)nc2ccccc12`: the cytotoxicity is -9.1% (inactive).
Under `COc1ccc(S(=O)(=O)N2N=C(C)Oc3ccccc3C2=O)cc1` stands 60.3% (active).

The values above are taken from PubChem BioAssay AID620 (Sanford-Burnham Center for Chemical Genomics, 2007).
